This passage reports composite z-score and z-score results from PubChem BioAssay.

The structures appear in SMILES notation. Calls of active or inactive are those of the source.

A short description of assay [1]: binders of probe aFSTL3 on microarray, primary screen, stem cell growth factor project, biochemical, small-molecule microarray, fluorescence 635/667 (AID 1064).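 Note: measures binding of the biotinylated anti-FSTL3 antibody to printed compounds.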 The note with it: higher = more signal.
A short description of assay [2]: binders from COS7 lysate, DM2A8 probe, primary screen, torsin A project, cell lysate, small-molecule microarray, fluorescence 635/667 (AID 1065). The note with it: higher = more signal, COS7 lysate expressing mutant human TOR1A.
Assay [3] can be described thus: binders of probe aFGF2 on microarray, primary screen, stem cell growth factor project, biochemical, small-molecule microarray, fluorescence 635/667 (AID 1067).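 Note: measures binding of biotinylated aFGF2 protein to printed compounds on slides; z-score merges feature fluorescence and signal-to-noise across triplicate slides.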 The note with it: higher = more signal.
Assay [4] is described as follows: binders of probe aFGF10 on microarray, primary screen, stem cell growth factor project, biochemical, small-molecule microarray, fluorescence 635/667 (AID 1071).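 Note: score merges 667 nm spot intensity and signal to noise from triplicate slides.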 The note with it: higher = more signal.
Assay [5] concerns the target Neurogenic locus notch homolog protein 2 (Homo sapiens) (UniProt Q04721). Description: Notch2 binders on small-molecule microarrays, primary screen, biochemical, small-molecule microarray, 635 nm fluorescence, stem cell growth factors (AID 1073). Particulars: Notch2 binding, higher = more signal.
For assay [6], the target named is Pro-neuregulin-1, membrane-bound isoform (Homo sapiens) (UniProt Q02297). The assay can be described thus: NRG1 binders on small-molecule microarrays, primary screen, psychiatric disease protein project, biochemical, small-molecule microarray, fluorescence 635/667 (AID 1075).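 Note: score combines 667 nm spot fluorescence with signal to noise.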 Particulars: NRG1 binding, 635 nm fluorescence, higher = more signal.
Assay [7] relates to Neuregulin-1 EGF-like domain. Description: binders of neuregulin-1 EGF-like domain, primary screen, biochemical, small-molecule microarray, 635 nm fluorescence (AID 1081).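 Note: binding of the protein to compounds printed on small-molecule microarray slides.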 Particulars: small-molecule microarray binding, higher = more signal.
Assay [8] in a line: FRG1 promoter luciferase signal modulators, primary screen, FRG1 inhibition for FSHD, cell-based, C2C12 myotubes, firefly/Renilla luciferase, luminescence (AID 1084). Particulars: higher = more signal, called active from +8 up or from −8 down.
Assay [9] is described as follows: binders of probe aFST on microarray, primary screen, stem cell growth factor project, biochemical, small-molecule microarray, fluorescence 635/667 (AID 1086).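 Note: score merges 667 nm fluorescence with signal-to-noise of each printed compound spot.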 The note with it: higher = more signal.
Assay [10] is described as follows: binders of probe aHhip on microarray, primary screen, stem cell growth factor project, biochemical, small-molecule microarray, fluorescence 635/667 (AID 1087).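 Note: score merges spot fluorescence at 667nm with spot signal to noise ratio.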 Particulars: higher = more signal.
Assay [11] concerns PRMT1 (protein arginine N-methyltransferase 1). The assay can be described thus: PRMT1 binders on small-molecule microarrays, primary screen, biochemical, small-molecule microarray, 635 nm fluorescence (AID 1088).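 Note: binding of Prmt1 protein to compounds spotted on small-molecule microarray slides.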 The note with it: small-molecule microarray binding, higher = more signal.
Assay [12] is described as follows: yeast growth modulation, basal conditions, primary screen, YJM789 clinical isolate, OD600, 24 h (AID 1089).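 Note: growth of clinical yeast isolate S. cerevisiae YJM 789 seeded 1000 cells per well; test concentration not given here.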 The note with it: S. cerevisiae YJM789 growth, higher = more signal, called active from +8 up or from −8 down.
Assay [13] in a line: fission yeast growth modulation, primary screen, strain 972, OD600, 24 h, no modulator (AID 1090).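 Note: basal condition with compound alone and no growth modifier present; test concentration not given here.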 The note with it: S. pombe 972 growth, higher = more signal, called active from +8 up or from −8 down.
Assay [14] can be described thus: S. cerevisiae growth modulation with rapamycin, primary screen, strain BY4716, OD600, 96 h (AID 1091). Note: test concentration not given here. The note with it: higher = more signal, called active from +8 up or from −8 down.
Assay [15] deals with Torsin-1A-interacting protein 2 (Homo sapiens) (UniProt Q8NFQ8). The assay can be described thus: LULL1 binders on small-molecule microarray, primary screen, cell lysate, human LULL1 lysate, 635/667 nm fluorescence (AID 1092).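 Note: probe is lysate of COS7 cells overexpressing human LULL1; score merges per-feature 667 nm fluorescence with signal-to-noise.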 Particulars: hLULL1 lysate binding, 635 nm fluorescence, higher = more signal.
Assay [16] is described as follows: E. coli growth modulation, two-sided OD650, primary screen, E. coli filamentation project, strain DRC41, 24 h (AID 1093).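 Note: MC1000 strain lacking acrAB efflux and sulA so SOS filamentation is blocked; test concentration not given here.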 Particulars: OD650, 24 h, higher = more signal, called active from +8 up or from −8 down.
Assay [17] can be described thus: small-molecule microarray binders of probe aLefty2, primary screen, biochemical, biotinylated probe, 635/667 nm fluorescence (AID 1094).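 Note: score merges spot fluorescence near 667 nm with spot signal-to-noise ratio.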 The note with it: higher = more signal.
Assay [18] has as its system Noggin (protein binding on small-molecule microarray). Description: Noggin binders on small-molecule microarray, primary screen, biochemical, 635/667 nm fluorescence (AID 1095).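 Note: score merges 667 nm feature fluorescence with signal to noise over triplicate slides.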 The note with it: 635 nm fluorescence, higher = more signal.
The target of assay [19] is Neurogenic locus notch homolog protein 3 (Homo sapiens) (UniProt Q9UM47). The assay can be described thus: NOTCH3 binders on small-molecule microarray, primary screen, biochemical, 635/667 nm fluorescence (AID 1096). The note with it: NOTCH3 binding, 635 nm fluorescence, higher = more signal.
The nature of assay [20]: small-molecule microarray binders of probe aEGFR, primary screen, biochemical, biotinylated probe, 635/667 nm fluorescence (AID 1097).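 Note: probe is a biotinylated anti-EGFR antibody binding compounds printed on slides; score combines fluorescence near 667 nm and signal to noise of each spot.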 The note with it: higher = more signal.

Chain of Neurogenic locus notch homolog protein 3 (Homo sapiens) (Q9UM47 whole entry, looked up): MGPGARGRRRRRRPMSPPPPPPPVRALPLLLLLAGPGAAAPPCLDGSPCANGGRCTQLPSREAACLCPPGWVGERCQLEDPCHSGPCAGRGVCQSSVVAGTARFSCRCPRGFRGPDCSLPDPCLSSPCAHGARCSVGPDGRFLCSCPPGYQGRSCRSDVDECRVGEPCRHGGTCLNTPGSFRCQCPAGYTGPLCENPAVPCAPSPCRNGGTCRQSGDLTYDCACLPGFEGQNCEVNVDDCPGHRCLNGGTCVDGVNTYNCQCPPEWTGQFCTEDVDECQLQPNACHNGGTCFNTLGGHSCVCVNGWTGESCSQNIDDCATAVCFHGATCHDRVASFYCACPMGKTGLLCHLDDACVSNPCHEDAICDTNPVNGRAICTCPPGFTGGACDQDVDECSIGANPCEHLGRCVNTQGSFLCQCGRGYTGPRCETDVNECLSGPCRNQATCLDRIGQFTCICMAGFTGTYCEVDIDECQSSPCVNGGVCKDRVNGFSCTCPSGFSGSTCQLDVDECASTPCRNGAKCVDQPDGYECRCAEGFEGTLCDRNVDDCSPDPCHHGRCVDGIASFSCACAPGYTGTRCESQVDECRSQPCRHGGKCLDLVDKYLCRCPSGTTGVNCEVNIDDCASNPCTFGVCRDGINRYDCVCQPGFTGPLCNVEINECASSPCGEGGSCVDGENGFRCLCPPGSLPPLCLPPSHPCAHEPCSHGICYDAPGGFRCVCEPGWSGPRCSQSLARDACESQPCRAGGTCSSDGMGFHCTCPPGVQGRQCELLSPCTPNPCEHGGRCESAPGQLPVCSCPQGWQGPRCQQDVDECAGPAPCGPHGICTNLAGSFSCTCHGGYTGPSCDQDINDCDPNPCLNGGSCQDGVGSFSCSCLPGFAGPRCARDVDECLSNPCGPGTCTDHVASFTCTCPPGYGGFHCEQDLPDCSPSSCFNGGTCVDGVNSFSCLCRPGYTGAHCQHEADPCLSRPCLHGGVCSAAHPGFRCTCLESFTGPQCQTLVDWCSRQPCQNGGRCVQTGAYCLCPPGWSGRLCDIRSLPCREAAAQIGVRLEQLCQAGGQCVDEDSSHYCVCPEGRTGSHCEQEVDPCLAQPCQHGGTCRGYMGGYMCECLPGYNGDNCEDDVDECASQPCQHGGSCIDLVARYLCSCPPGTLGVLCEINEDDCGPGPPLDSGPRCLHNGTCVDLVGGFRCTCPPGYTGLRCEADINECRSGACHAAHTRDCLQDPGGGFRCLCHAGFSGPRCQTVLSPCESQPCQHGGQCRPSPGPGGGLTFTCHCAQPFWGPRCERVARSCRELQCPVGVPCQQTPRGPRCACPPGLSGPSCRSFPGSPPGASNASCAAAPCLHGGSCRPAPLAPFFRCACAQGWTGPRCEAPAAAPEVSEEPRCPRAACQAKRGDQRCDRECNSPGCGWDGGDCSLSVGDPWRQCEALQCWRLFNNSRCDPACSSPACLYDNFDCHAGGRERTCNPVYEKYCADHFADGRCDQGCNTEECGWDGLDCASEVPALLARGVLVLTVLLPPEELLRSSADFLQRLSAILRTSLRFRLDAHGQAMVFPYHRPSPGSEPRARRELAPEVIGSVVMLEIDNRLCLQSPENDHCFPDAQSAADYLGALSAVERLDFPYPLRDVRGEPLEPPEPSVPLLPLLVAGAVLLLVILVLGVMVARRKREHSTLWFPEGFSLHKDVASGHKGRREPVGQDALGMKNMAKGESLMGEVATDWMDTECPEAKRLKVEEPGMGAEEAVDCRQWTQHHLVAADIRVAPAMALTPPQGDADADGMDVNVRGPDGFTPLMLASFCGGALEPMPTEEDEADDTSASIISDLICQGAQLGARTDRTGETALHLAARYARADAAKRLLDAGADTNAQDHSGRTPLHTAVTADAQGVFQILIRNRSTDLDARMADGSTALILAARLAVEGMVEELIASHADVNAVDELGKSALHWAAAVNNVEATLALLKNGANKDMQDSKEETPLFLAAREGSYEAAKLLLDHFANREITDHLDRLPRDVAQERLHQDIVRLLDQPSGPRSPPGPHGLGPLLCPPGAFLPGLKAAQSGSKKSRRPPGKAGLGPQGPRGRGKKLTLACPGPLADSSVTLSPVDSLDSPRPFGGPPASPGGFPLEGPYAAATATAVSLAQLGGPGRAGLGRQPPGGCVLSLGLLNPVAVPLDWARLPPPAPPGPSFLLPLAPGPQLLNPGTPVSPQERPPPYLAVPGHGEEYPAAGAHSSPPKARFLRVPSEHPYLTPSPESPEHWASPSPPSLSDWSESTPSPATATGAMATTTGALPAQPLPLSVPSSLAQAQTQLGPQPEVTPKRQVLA
Chain of Neurogenic locus notch homolog protein 2 (Homo sapiens) (Q04721 whole entry, looked up, canonical isoform): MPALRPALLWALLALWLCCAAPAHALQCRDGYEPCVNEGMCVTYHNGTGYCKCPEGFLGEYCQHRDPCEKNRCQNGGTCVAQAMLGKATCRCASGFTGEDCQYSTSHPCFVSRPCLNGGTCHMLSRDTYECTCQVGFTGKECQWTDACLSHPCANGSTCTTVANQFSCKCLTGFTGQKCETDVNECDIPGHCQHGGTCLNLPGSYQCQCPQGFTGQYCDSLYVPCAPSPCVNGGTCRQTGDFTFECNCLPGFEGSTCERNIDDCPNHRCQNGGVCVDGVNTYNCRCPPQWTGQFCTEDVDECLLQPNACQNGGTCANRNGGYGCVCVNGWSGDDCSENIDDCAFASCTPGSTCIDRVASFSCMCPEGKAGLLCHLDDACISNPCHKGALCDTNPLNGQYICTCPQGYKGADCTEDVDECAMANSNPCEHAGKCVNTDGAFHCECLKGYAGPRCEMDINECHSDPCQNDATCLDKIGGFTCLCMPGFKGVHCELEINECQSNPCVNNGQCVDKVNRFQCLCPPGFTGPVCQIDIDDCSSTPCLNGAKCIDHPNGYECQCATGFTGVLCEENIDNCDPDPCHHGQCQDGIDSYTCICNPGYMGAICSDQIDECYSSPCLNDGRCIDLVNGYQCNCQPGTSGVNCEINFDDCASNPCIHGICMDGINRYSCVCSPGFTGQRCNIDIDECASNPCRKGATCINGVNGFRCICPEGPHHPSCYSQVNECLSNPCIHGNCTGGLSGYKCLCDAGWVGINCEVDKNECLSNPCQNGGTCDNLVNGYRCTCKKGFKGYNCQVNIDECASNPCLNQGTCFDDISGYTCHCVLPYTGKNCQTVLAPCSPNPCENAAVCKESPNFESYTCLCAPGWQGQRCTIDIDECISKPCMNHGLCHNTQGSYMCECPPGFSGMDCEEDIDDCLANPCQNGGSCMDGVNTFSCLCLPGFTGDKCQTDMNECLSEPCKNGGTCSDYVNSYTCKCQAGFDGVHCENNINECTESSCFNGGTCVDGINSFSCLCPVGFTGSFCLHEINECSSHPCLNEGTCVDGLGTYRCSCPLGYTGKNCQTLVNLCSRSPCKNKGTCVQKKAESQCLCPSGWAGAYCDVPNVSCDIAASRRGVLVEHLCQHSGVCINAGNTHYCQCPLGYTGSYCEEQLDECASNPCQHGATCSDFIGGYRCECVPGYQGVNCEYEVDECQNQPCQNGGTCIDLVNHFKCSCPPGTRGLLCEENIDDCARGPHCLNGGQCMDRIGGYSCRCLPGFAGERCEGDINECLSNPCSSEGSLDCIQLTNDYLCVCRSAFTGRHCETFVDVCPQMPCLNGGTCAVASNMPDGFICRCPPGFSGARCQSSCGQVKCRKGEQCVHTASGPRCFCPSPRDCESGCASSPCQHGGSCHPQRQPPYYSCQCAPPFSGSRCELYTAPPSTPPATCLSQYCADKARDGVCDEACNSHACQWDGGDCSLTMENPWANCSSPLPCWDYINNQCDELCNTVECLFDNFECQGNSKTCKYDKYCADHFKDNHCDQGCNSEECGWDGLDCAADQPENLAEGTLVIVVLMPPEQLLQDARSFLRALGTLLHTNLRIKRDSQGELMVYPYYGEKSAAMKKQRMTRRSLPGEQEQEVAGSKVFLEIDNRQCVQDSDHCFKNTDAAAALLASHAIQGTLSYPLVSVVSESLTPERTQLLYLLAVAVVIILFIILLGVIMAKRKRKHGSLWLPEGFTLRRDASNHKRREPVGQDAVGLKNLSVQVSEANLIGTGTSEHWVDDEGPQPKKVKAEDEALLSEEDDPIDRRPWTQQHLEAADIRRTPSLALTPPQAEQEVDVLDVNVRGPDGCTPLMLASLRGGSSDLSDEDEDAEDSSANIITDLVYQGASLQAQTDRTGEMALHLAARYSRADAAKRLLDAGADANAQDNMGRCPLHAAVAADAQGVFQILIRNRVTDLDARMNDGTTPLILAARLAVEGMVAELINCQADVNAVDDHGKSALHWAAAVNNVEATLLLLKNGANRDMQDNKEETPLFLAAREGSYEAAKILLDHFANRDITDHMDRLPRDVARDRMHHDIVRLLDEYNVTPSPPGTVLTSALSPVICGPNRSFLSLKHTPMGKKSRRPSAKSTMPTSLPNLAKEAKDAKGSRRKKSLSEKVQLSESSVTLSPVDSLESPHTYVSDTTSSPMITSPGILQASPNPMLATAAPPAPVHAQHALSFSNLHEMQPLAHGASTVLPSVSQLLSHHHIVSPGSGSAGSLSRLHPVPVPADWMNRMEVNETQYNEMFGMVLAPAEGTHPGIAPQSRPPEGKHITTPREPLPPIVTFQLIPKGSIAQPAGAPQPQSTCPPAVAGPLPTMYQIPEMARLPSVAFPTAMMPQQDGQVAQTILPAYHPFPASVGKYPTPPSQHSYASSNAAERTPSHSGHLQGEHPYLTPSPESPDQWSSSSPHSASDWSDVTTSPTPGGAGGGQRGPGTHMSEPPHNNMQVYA

Regarding `[N-]=[N+]=Nc1ccccc1C[C@]1(C(=O)NCCN2CCOCC2)N=C(c2ccc(OCCCO)cc2)O[C@H]1c1ccccc1N=[N+]=[N-]`, the composite z-score was -0.195 in assay [1]; -0.354 in [2]; 0.125 in assay [3]; 0.763 in assay [4]; 1.64 in assay [5]; 1.59 in [6]. Also, the composite z-score stood at 1.33 in [7]; 0.839 in assay [9]; 0.113 in [10]; 1.55 in [11]; 3.37 in [15]; 0.491 in assay [17]. Also, the composite z-score in assay [18] is 0.708; in assay [19], 1.03; in assay [20], 0.542. The z-score is -0.344 (inactive) in [8]; -2.65 (inactive) in [12]; -4.92 (inactive) in [13]; -0.821 (inactive) in assay [14]; 0.683 (inactive) in assay [16].

Consider `COCCOC(=O)N1C(=O)[C@@]2(c3cc(C#CC4(O)CCCCCC4)ccc31)[C@H](C(=O)N1CCc3cc(OC)c(OC)cc3C1)[C@H]1C(=O)O[C@H](c3ccccc3)[C@H](c3ccccc3)N1[C@@H]2c1ccccc1OCCO`, for which the composite z-score is -0.0526 in assay [1]; 1.46 in assay [2]; 0.119 in assay [3]; 0.665 in assay [4]; 1.15 in assay [5]; 0.491 in assay [6]. For the same molecule, the composite z-score in assay [7] was determined as 1.22; in assay [9], 1.08; in [10], 0.623; in assay [11] it was 1.54; in assay [15], 1.39; in [17], 0.226. Also, the composite z-score in assay [18] amounted to 1.29; in assay [19], 1.06; in assay [20] it was 0.295. Moreover, the z-score in [8] was -0.165 (inactive); in assay [12], 2.29 (inactive); in [13], 1.05 (inactive); in assay [14] it was 3.98 (inactive); in assay [16], 1.36 (inactive).

`C=CC[C@@]1(C(=O)NCCN2CCOCC2)N=C(c2ccc(OCCCO)cc2)O[C@@H]1c1ccccc1`: the composite z-score in assay [1] is 0.424; in [2], 1.64; in [3] it was 0.0342; in assay [4] it was 0.66; in [5], 0.52; in assay [6] it was 0.595. For the same molecule, the composite z-score came out at 1.36 in [7]; 1.16 in assay [9]; 0.124 in assay [10]; 1.54 in [11]; 3.01 in assay [15]; 0.0634 in assay [17]. The composite z-score was found to be 2.08 in [18], 0.625 in [19] and 0.0149 in assay [20]. The z-score was 0.254 (inactive) in assay [8]; 0.305 (inactive) in assay [12]; 0.132 (inactive) in [13]; 0.33 (inactive) in assay [14]; 0.0348 (inactive) in assay [16].

As to `CC(C)(C)OC(=O)CC[C@@]1(C(=O)N2CCCCC2)N=C(c2ccc(OCCCO)cc2)O[C@@H]1c1ccccc1CN=[N+]=[N-]`, the composite z-score turned out to be 0.165 in assay [1]; 0.159 in assay [2]; 0.103 in [3]; 0.355 in assay [4]; 1.65 in assay [5]; 1.98 in assay [6]. The composite z-score is 1.22 in [7]; 1.63 in assay [9]; 0.0854 in [10]; 1.54 in assay [11]; 3.66 in assay [15]; 0.208 in [17]. Moreover, the composite z-score in [18] amounted to 0.39; in [19], 1.05; in [20], 0.0026. In addition, the z-score is -1.98 (inactive) in assay [8]; -0.492 (inactive) in [12]; -0.689 (inactive) in [13]; -0.0683 (inactive) in assay [14]; 0.308 (inactive) in assay [16].

On to `CC1=C2[C@@H](CCc3ccccc3)OB(O)C[C@@H]2[C@@H]2C(=O)C=CC(=O)[C@@H]2C1`, for which the composite z-score is -0.741 in assay [1]; 0.654 in assay [2]; -0.0887 in assay [3]; 1.13 in assay [4]; 1.38 in assay [5]; 0.51 in [6]. Further, the composite z-score was 0.976 in assay [7]; 0.32 in assay [9]; -0.16 in assay [10]; 1.31 in [11]; 0.775 in assay [15]; 0.0037 in assay [17]. Moreover, the values for the composite z-score in assay [18], in assay [19] and in assay [20] were 0.642, 1.1 and 0.0484, respectively. In addition, the z-score was -1.57 (inactive) in assay [8]; -0.689 (inactive) in assay [12]; -15.6 (active) in assay [13]; -0.679 (inactive) in [14]; -0.315 (inactive) in [16].
